# PubChem BioAssay (NCI)
# About 83,000 compounds went through this panel and 20% of them were active in at least one assay; those are over-represented in the sample as a whole.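 Cell lines were cultured in 96-well plates, exposed to a single compound concentration, and assessed for percent growth 48 hours later.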 Unmarked numbers belong to inactive results. Calls of active or inactive are those of the source.
# Tested on: MOLT-4 leukemia
# Experiment: NCI-60 one-dose screen, 48 h (100 = growth as untreated, 0 = no growth, -100 = all killed)
# Settings: 10 µM unless noted
# Description: Growth inhibition of the MOLT-4 human tumor cell line is measured as a screen for anti-cancer activity. Cells are grown in 96 well plates and exposed to the test compound for 48 hours. Compounds are tested at a single concentration, which is 10^-5 M for most compounds. The reported endpoint is percent growth (GI% or GIPRCNT), where numbers from 0 - 100% represent growth inhibition, and numbers from -100% - 0 represent cell death. For example, a value of 40 represents 60% growth inhibition. A value of 0 means no net growth occurred over the course of the experiment. A value of -40 indicates 40% of cells at the beginning of the experiment died by the end of the experiment. A value of -100 means all cells are dead at the end of the experiment.
# NCI-60 Human Tumor Cell Lines Screen was performed using the standard one-dose NCI protocol, which is described in more detail at https://dtp.cancer.gov/discovery_development/nci-60/default.htm.
# Compounds with GIPRCNT values below 10 were considered active. Activity score was based on GIPRCNT using the following formula: […]
# Score is 0 for GIPRCNT values of 100 or above, 50 for GIPRCNT values of 0, and 100 for GIPRCNT values of -100.
row,SMILES,growth
1,N#Cc1c(N)nc2c(c1N)C(c1ccc(Cl)cc1)C1=C(CCCC1=O)N2c1sc2c(c1C#N)CCCC2 (stereo not given),90%
2,O=C1OC(c2ccc(-c3ccccc3)cc2)=C/C1=C/C=C/c1ccccc1,98.5%
3,CCCCn1c(-c2cccc(OC)c2)nc2cc(OC)c(OC)cc2c1=O,69.8%
4,N#CC1=C(N)Oc2c(ccc3ccccc23)C1c1cc(=O)oc2ccc(Cl)cc12 (stereo not given),20.8%
5,CCOc1ccccc1C(=O)N1CCN(c2cc(Cl)cc(Cl)c2)CC1,7.37% (active)
6,NC(CSC(c1ccccc1)(c1ccccc1)c1ccc(F)cc1)C(=O)O (stereo not given),9.44% (active)
7,CCOC(=O)c1noc2c1CCc1c-2cn(Cc2ccc(OC)cc2)c1-c1cc(OC)c(OC)c(OC)c1,18.5%
8,O=C(Nc1cccc(-n2ccc3c(NC(=O)c4ccccc4)nccc32)c1)c1cccc(C(F)(F)F)c1,13.1%
9,Clc1ccc(OCc2nc(-c3ccccc3)n[nH]2)c(Cl)c1,98.7%
10,Oc1ccc(O)c(-[n+]2ccccc2)c1,91.9%
11,Cc1c(Cl)ccc2c(C(=O)Cl)cc(-c3ccccc3)nc12,96.2%
12,COc1ccccc1S(=O)(=O)Nc1ccc2c3c(cc(-c4ccoc4)nc13)C(=O)N2C,75.8%
13,COC(=O)Nc1nc2ccc(Sc3ccccc3)cc2[nH]1,14.6%
14,O=C(CSc1nnc(-c2ccccc2)o1)Nc1ccc(C(=O)/C=C/c2ccccc2)cc1,59%
15,COc1cc(C(=O)NNC(=O)c2ccccc2O)cc(OC)c1OC,74.6%
16,Nc1ccc(S(=O)(=O)Nc2ccnn2-c2ccccc2)cc1,98.1%
17,COC(=O)c1oc2c(C(C)=O)c(OCCN3CCCCC3)ccc2c1C,108%
18,CCCCCn1ncc(-c2c(O)c(O)cc3c(O)c(-c4c(C)cc5c(-c6cnn(CCCCC)n6)c(O)c(O)cc5c4O)c(C)cc23)n1,6.44% (active)
19,CC(C)CNCC(O)COc1ccc(C(C)(C)c2ccc(OCC(O)CNCC(C)C)cc2)cc1 (stereo not given),-35.8% (active)
20,Cc1c(NC(=O)c2sc3nc4c(cc3c2N)CN(Cc2ccccc2)CC4)cccc1C(F)(F)F,25.9%

row,SMILES,growth
1,CCC1(C(N)=O)CC2C=CC1CC2 (stereo not given),111%
2,Nc1ncnc2c1c(-c1ccc(Oc3ccccc3)cc1)nn2C[C@@H]1SSC[C@H]1O,0.449% (active)
3,O=[N+]([O-])c1ccccc1NC1c2ccccc2Oc2ccccc21,13.8%
4,O=C(Cn1c2ccccc2c2ccncc21)N/N=C/c1cc(O)c(O)c(O)c1,88.4%
5,O=C1C(Cl)=C(Nc2ccccc2)C(=O)C(Cl)=C1Nc1ccccc1,114%
6,O=C(Nc1ccc(-n2ccc3c(NC(=O)c4ccccc4)nccc32)cc1)c1ccc(Cl)c(C(F)(F)F)c1,8.54% (active)
7,CNC(=O)NN,105%
8,COc1ccc(/C=C2\CS(=O)(=O)C/C(=C\c3ccc(OC)cc3)C2=O)cc1,-16.1% (active)
9,Cn1cnc([N+](=O)[O-])c1N1c2ccncc2Sc2ccncc21,91.6%
10,COc1ccc(-c2nn(-c3ccc(NC(=O)Nc4cc(C(F)(F)F)cc(C(F)(F)F)c4)cc3)cc2-c2ccncc2)cc1Cl,6.78% (active)
11,COC(=O)/C=C/C(=O)c1cc(C)cc(C)c1O,89.8%
12,COC1=C(OC)C(=O)C=CC1=O,12.6%
13,NC(N)=N/N=C/c1ccc([N+](=O)[O-])cc1,97.5%
14,COc1ccc(C(=O)Cn2cnc3c(Nc4cc(C(=O)Nc5ccc(N6CCN(CCO)CC6)cc5)ccc4C)ncnc32)cc1,90%
15,O=C(NCCNc1nccc(-c2c(-c3cccc(O)c3)nc3sccn23)n1)Nc1cc(C(F)(F)F)cc(C(F)(F)F)c1,60.2%
16,Nc1n[nH]c2cccc(C#Cc3cccc(NC(=O)c4cccc(C(F)(F)F)c4)c3)c12,27.3%
17,Cc1ccn2cc(Cc3cc(=O)oc4c3ccc3ccccc34)c(=O)nc2c1,87.9%
18,COc1ccc(-c2nn(-c3cccc(Cl)c3)cc2-c2cc(-c3ccc(Br)cc3)[nH]c(=O)c2C#N)cc1,76%
19,COc1ccc(C2=NN(C(=O)COc3ccc(Cl)cc3)C(O)(c3cc(F)c(Cl)cc3Cl)C2)cc1OC (stereo not given),-32% (active)
20,CN(C)C(=O)Nc1nc2cc(Cl)c(Cl)cc2[nH]1,8.26% (active)
